Laboratory results taken from PubChem BioAssay AID1159580 (chemical genetic matrix, 2015).
In all, about 5,500 compounds went through this assay and about 2,000 (36%) were called active. Roughly 18% stayed inconclusive and do not appear here. Cut-off read from the data, not from the text of the source: active = normalized growth mostly below about 0.91 (no sharp cut-off); inconclusive = no clear call, values can overlap the other calls; inactive = mostly above about 0.92. This is one part of the list.

Experiment: chemical genetic growth profiling, strain panel (AID 1159580);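 note: tested at 20 µM; growth read once vehicle control cultures reached saturation at 30 °C; 1 = growth at the plate median or of vehicle wells; lower values mean less growth of the strain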
Details: growth OD

Measured: normalized growth

CC(=O)O[C@]1(C(C)=O)CCC2C3C[C@H](C)C4=CC(=O)CC[C@]4(C)C3CC[C@@]21C (stereo partly drawn)
inactive: S. cerevisiae deletion strains, locus YJR075W, strain HOC1, stronger effect = lower value 0.99 | S. cerevisiae deletion strains, locus YKL009W, strain mrt4, stronger effect = lower value 0.973 | S. cerevisiae deletion strains, locus YKL068W, stronger effect = lower value 0.971 | S. cerevisiae deletion strains, locus YKL085W, strain MDH1 (second series), stronger effect = lower value 0.977 | S. cerevisiae deletion strains, locus YKL085W, strain MDH1, stronger effect = lower value 0.977 | S. cerevisiae deletion strains, locus YKL160W, strain elf1, stronger effect = lower value 0.911 | S. cerevisiae deletion strains, locus YKL190W, strain CNB1, stronger effect = lower value 0.989 | S. cerevisiae deletion strains, locus YKR001C, strain vps1, stronger effect = lower value 0.956 | S. cerevisiae deletion strains, locus YKR026C, strain gcn3, stronger effect = lower value 0.981 | S. cerevisiae deletion strains, locus YKR091W, strain srl3, stronger effect = lower value 0.959 | S. cerevisiae deletion strains, locus YLL026W, stronger effect = lower value 0.976 | S. cerevisiae deletion strains, locus YLL041C, strain sdh2, stronger effect = lower value 0.968 | S. cerevisiae deletion strains, locus YLR027C, strain aat2, stronger effect = lower value 0.976 | S. cerevisiae deletion strains, locus YLR039C, strain RIC1, stronger effect = lower value 1.05 | S. cerevisiae deletion strains, locus YLR058C, strain SHM2, stronger effect = lower value 0.979 | S. cerevisiae deletion strains, locus YLR102C, strain apc9, stronger effect = lower value 0.989 | S. cerevisiae deletion strains, locus YLR113W, strain HOG1, stronger effect = lower value 0.965 | S. cerevisiae deletion strains, locus YLR258W, strain gsy2, stronger effect = lower value 0.949 | S. cerevisiae deletion strains, locus YLR262C, strain YPT6, stronger effect = lower value 0.957 | S. cerevisiae deletion strains, locus YLR268W, strain sec22, stronger effect = lower value 0.977 | S. cerevisiae deletion strains, locus YLR330W, strain CHS5, stronger effect = lower value 0.988 | S. cerevisiae deletion strains, locus YLR342W, strain FKS1 (second series), stronger effect = lower value 0.984 | S. cerevisiae deletion strains, locus YLR342W, strain FKS1, stronger effect = lower value 0.948 | S. cerevisiae deletion strains, locus YLR357W, strain rsc2, stronger effect = lower value 0.939 | S. cerevisiae deletion strains, locus YLR370C, strain arc18, stronger effect = lower value 0.925 | S. cerevisiae deletion strains, locus YLR371W, strain rom2, stronger effect = lower value 0.985 | S. cerevisiae deletion strains, locus YLR384C, strain iki3, stronger effect = lower value 0.977 | S. cerevisiae deletion strains, locus YML016C, strain PPZ1, stronger effect = lower value 0.996 | S. cerevisiae deletion strains, locus YML032C, strain rad52, stronger effect = lower value 0.984 | S. cerevisiae deletion strains, locus YML120C, strain ndi1, stronger effect = lower value 0.916 | S. cerevisiae deletion strains, locus YML124C, strain tub3, stronger effect = lower value 0.986 | S. cerevisiae deletion strains, locus YMR058W, strain fet3, stronger effect = lower value 0.968 | S. cerevisiae deletion strains, locus YMR078C, strain ctf18, stronger effect = lower value 0.97 | S. cerevisiae deletion strains, locus YMR125W, strain sto1, stronger effect = lower value 0.947 | S. cerevisiae deletion strains, locus YMR129W, stronger effect = lower value 0.972 | S. cerevisiae deletion strains, locus YMR205C, strain PFK2, stronger effect = lower value 0.906 | S. cerevisiae deletion strains, locus YMR223W, strain ubp8, stronger effect = lower value 0.917 | S. cerevisiae deletion strains, locus YMR231W, strain pep5, stronger effect = lower value 0.978 | S. cerevisiae deletion strains, locus YMR263W, strain SAP30, stronger effect = lower value 0.989 | S. cerevisiae deletion strains, locus YMR307W, strain GAS1, stronger effect = lower value 0.992 | S. cerevisiae deletion strains, locus YNL067W, strain RPL9B, stronger effect = lower value 0.993 | S. cerevisiae deletion strains, locus YNL153C, strain GIM3, stronger effect = lower value 0.983 | S. cerevisiae deletion strains, locus YNL183C, strain NPR1, stronger effect = lower value 0.951 | S. cerevisiae deletion strains, locus YNL209W, strain ssb2, stronger effect = lower value 0.958 | S. cerevisiae deletion strains, locus YNL233W, strain BNI4, stronger effect = lower value 0.989 | S. cerevisiae deletion strains, locus YNL248C, strain rpa49, stronger effect = lower value 0.955 | S. cerevisiae deletion strains, locus YNL250W, strain rad50, stronger effect = lower value 0.986 | S. cerevisiae deletion strains, locus YNL271C, strain bni1, stronger effect = lower value 0.969 | S. cerevisiae deletion strains, locus YNL298W, strain CLA4, stronger effect = lower value 0.953 | S. cerevisiae deletion strains, locus YNL307C, strain MCK1, stronger effect = lower value 0.914 | S. cerevisiae deletion strains, locus YNL322C, strain KRE1 (second series), stronger effect = lower value 0.962 | S. cerevisiae deletion strains, locus YNR049C, strain mso1, stronger effect = lower value 0.974 | S. cerevisiae deletion strains, locus YNR052C, strain pop2, stronger effect = lower value 0.994 | S. cerevisiae deletion strains, locus YOL012C, strain htz1 1.07 | S. cerevisiae deletion strains, locus YOL147C, strain pex11, stronger effect = lower value 0.983 | S. cerevisiae deletion strains, locus YOR001W, strain rrp6, stronger effect = lower value 1.01 | S. cerevisiae deletion strains, locus YOR061W, strain CKA2, stronger effect = lower value 0.987 | S. cerevisiae deletion strains, locus YOR069W, strain VPS5, stronger effect = lower value 0.984 | S. cerevisiae deletion strains, locus YOR070C, strain gyp1, stronger effect = lower value 0.967 | S. cerevisiae deletion strains, locus YOR080W, strain dia2, stronger effect = lower value 0.97 | S. cerevisiae deletion strains, locus YOR083W, strain WHI5, stronger effect = lower value 0.927 | S. cerevisiae deletion strains, locus YOR106W, strain vam3, stronger effect = lower value 0.95 | S. cerevisiae deletion strains, locus YOR136W, strain idh2, stronger effect = lower value 1 | S. cerevisiae deletion strains, locus YOR144C, strain elg1, stronger effect = lower value 0.997 | S. cerevisiae deletion strains, locus YOR184W, strain ser1, stronger effect = lower value 0.875 | S. cerevisiae deletion strains, locus YOR231W, strain MKK1, stronger effect = lower value 0.998 | S. cerevisiae deletion strains, locus YOR265W, strain rbl2, stronger effect = lower value 0.986 | S. cerevisiae deletion strains, locus YOR270C, strain vph1, stronger effect = lower value 0.867 | S. cerevisiae deletion strains, locus YOR290C, strain snf2, stronger effect = lower value 0.873 | S. cerevisiae deletion strains, locus YOR316C, strain cot1, stronger effect = lower value 0.986 | S. cerevisiae deletion strains, locus YPL051W, strain arl3, stronger effect = lower value 0.937 | S. cerevisiae deletion strains, locus YPL055C, strain LGE1, stronger effect = lower value 0.963 | S. cerevisiae deletion strains, locus YPL078C, strain atp4, stronger effect = lower value 0.939 | S. cerevisiae deletion strains, locus YPL106C, strain sse1, stronger effect = lower value 0.991 | S. cerevisiae deletion strains, locus YPL240C, strain hsp82, stronger effect = lower value 0.967 | S. cerevisiae deletion strains, locus YPL256C, strain CLN2, stronger effect = lower value 1 | S. cerevisiae deletion strains, locus YPR119W, strain clb2, stronger effect = lower value 0.986 | S. cerevisiae deletion strains, locus YPR141C, strain kar3, stronger effect = lower value 0.954 | S. cerevisiae deletion strains, locus YPR163C, strain tif3, stronger effect = lower value 0.982 | S. cerevisiae deletion strains, locus YPR167C, strain met16, stronger effect = lower value 0.982 | S. cerevisiae deletion strains, strain wtn01, stronger effect = lower value 0.955 | S. cerevisiae strains, strain wild type, stronger effect = lower value 0.991
active: S. cerevisiae deletion strains, locus YLL001W, strain dnm1, stronger effect = lower value 0.894 | S. cerevisiae deletion strains, locus YLR221C, strain rsa3, stronger effect = lower value 0.9 | S. cerevisiae deletion strains, locus YLR262C, strain YPT6 (second series), stronger effect = lower value 0.815 | S. cerevisiae deletion strains, locus YLR320W, strain mms22, stronger effect = lower value 0.875 | S. cerevisiae deletion strains, locus YLR418C, strain cdc73, stronger effect = lower value 0.829 | S. cerevisiae deletion strains, locus YNL071W, strain lat1, stronger effect = lower value 0.876
